# Compound activity: PubChem, National Center for Advancing Translational Sciences (NCATS)
# Most compounds without a hit are left out; they make up all but 2.1% or so of the library.
# FUS yeast rescue = suppressors of FUS proteinopathy in yeast; AID 1347120; Potency, µM (highest dose often 76.6 µM), most hits filed as activators; actives 0.24% (n = 390,000); S. cerevisiae FUS-expressing, growth rescue, OD600, 24 h;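 also: plate controls were DMSO vehicle for no effect and reference control for full effect; nearly all actives have a fitted effect of over 55% in size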
#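 Toxicity suppression screen in FUS-yeast. Cells induced with 2% galactose, starting OD 0.005, treated 24hr at 30C with compounds at multiple final concentrations; growth by OD600.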
# TDP43 rescue = inhibitors of TDP-43 toxicity in yeast; TDP-43 expressing yeast growth rescue, BacTiter-Glo, 24 h; Potency, µM (doses to about 46.1 µM), inactives show at the top dose growth rescue (activation), usual class: activators; actives 1.8% (n = 410,000); AID 652104; also: % of control where 0% means no effect; nearly all actives have a fitted effect of over 50% in size
#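 Galactose-induced TDP-43 yeast, OD600=0.02, compound pinned; 24 hr, 30 deg C; BacTiter-Glo luminescence for growth. Inhibitors of TDP-43 toxicity read as activators.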
# Abeta yeast res = A-beta toxicity reversal in yeast. yeast expressing A-beta42, growth rescue, OD600, 48 h; response scale: 0% DMSO, 100% iron-clioquinol control. Potency, µM (series often up to 46.1 µM), actives largely listed as activators. AID 1347071. actives 0.063% (n = 410,000); also: nearly all actives have a fitted effect of over 55% in size
#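 Yeast growth medium received pinned compounds, then yeast cells expressing toxic A-beta were added; plates incubated at 30 C for 48 hr. Growth read as absorbance at 600 nm, normalized to DMSO and equimolar FeCl3 plus clioquinol controls.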
# aSyn rescue = rescues yeast growth from alpha-synuclein toxicity | Yeast expressing alpha-synuclein, growth rescue, BacTiter-Glo, 24 h | Potency, µM (series often up to 46.1 µM), inactives show top-dose growth rescue (activation), actives largely listed as activators | actives 0.14% (n = 370,000); also: % of control where 0% means no effect; nearly all actives have a fitted effect of over 65% in size
#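 Galactose-induced alpha-syn yeast (OD600=0.02, raffinose-pregrown) + pinned cpd, 24 hr, 30 deg C; growth by BacTiter-Glo luminescence. Growth restoration scores as activation.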
# An asterisk follows results filed as active; i = inactive; ? = inconclusive; · = no result shown; ! = a repeat was not active; [ ] = remark or other dose. Calls follow the shape of the dose curve; as a rule, active = well fitted curve in the direction sought with a large enough effect; inconclusive = small, poorly fitted or top-dose-only effect, or another doubt; inactive = no such curve, though single readings can be large; an effect the other way counts as inactive or inconclusive. Potency is read from the fitted curve at half-maximal effect.
SMILES,FUS yeast rescue,TDP43 rescue,Abeta yeast res,aSyn rescue
Cc1oc(-c2ccc(Cl)cc2)nc1CN1CCC(C(=O)NCc2ccco2)CC1,?,0.0%,i,-0.7%
CC(C)(C)c1csc(Sc2ccc([N+](=O)[O-])cn2)n1,i,11.2µM*,i,-11.7%
Cc1nc(N2CCCC2)ncc1C(=O)NCc1ccccc1Cl,i,35.5µM*,i,·
CC(=O)Nc1nn(CC(C)C)c2nc3ccc(C)cc3cc12,i,-11.0%,i,0.3%
COc1ccc(-c2cc(C(=O)O)sc2C)cc1,i,22.4µM*,i,1.6%
COc1cccc(N2CCN(C(=O)c3ccc(-c4ccccc4)cc3)CC2)c1,?,12.6µM*,i,11.1%
O=C(CSc1nccn(-c2ccc(F)c(F)c2)c1=O)NC1CCCC1,i,25.2%,i,-10.8%
CCN(c1cccc(C)c1)C1C(=O)c2ccccc2N1C(C)=O (configuration not stated),i,-10.4%,i,2.2%
CC1(C)Cc2c(sc3nnn(Cc4ccc(Cl)cc4)c(=O)c23)CO1,·,12.6µM*,i,10.3%
Brc1ccccc1-c1nnc(-c2cccnc2)o1,i,15.8µM*,i,-0.2%
Cc1ccc(S(=O)(=O)NC23CC4CC(CC(C4)C2)C3)cc1,i,?,i,-2.9%
O=C(Nc1cc(Cl)cc(Cl)c1)c1cc(S(=O)(=O)NC2CCCC2)ccc1F,i,20µM*,i,·
O=C(COc1ccc(Cl)cc1Cl)NNC(=S)NC(=O)c1ccco1,i,17.8µM*,?,10µM*
Cc1cccc(C(=O)NCCCNC(=O)c2ccccn2)c1,i,-4.7%,i,-2.0%
CC1=CCC(C(=O)O)(C(=O)N/N=C/c2cccs2)C(c2ccc(F)cc2)C1 (configuration not stated),i,9.4%,i,1.6%
CN(NC(=O)Nc1ccc(Cl)cc1)c1ncc(C(F)(F)F)cc1Cl,i,-1.3%,i,-9.4%
CCOc1ccc(-c2cccc(NC(=O)COc3ccc(Cl)cc3)c2)nn1,i,?,?,-8.3%
Cc1noc(NS(=O)(=O)c2ccc(NC(=O)c3cc(S(=O)(=O)N(C)c4ccccc4)ccc3Cl)cc2)c1C,?,10.9%,i,-2.5%
CCOC(=O)c1noc2nc(C)n(Cc3ccc([N+](=O)[O-])cc3)c(=O)c12,i,15.6%,i,·
CCCCSc1nsc(NC(C)=O)n1,i,12.6µM*,i,·
Cc1nn(-c2ccccc2)c2c1N(CCCC(=O)NCc1ccccc1)C(=O)CS2,i,?,i,·
CCOc1ccc(-c2[nH]ncc2-c2ccc(Cl)cc2)c(O)c1,i,35.5µM*,i,-45.6%
O=c1[nH]c(=S)[nH]c2c1C(c1ccccc1)OC(C1CCCCC1)C2 (configuration not stated),i,0.0%,i,-0.4%
COc1ccc(N2CCN(C(=O)c3ccc(COc4ccc([N+](=O)[O-])cc4)o3)CC2)cc1,·,11.2µM*,i,3.9%
C[C@@H](NC(=O)c1[nH]cnc1C(=O)Nc1ccccc1)c1ccccc1,i,22.4µM*,i,-7.0%
SMILES,FUS yeast rescue,TDP43 rescue,Abeta yeast res,aSyn rescue
Cc1ccc(O)c(N=NC2=C(O)CC(C)(C)CC2=O)c1,·,12.0%,?,7.08µM*
Cc1cccc(NC(=O)Cc2coc3ccc4ccccc4c23)n1,i,11.2µM*,i,-15.8%
CCOCc1cc(CN2CCN(c3cccc(C(F)(F)F)c3)CC2)c(O)c2ncccc12,i,25.1µM*,i,·
CCc1ccc2c(c1)Sc1ccccc1CC2N1CCN(C)CC1 (configuration not stated),i,14.3%,i,0.0%
c1cc2cc(-c3c(-c4ccc5c(c4)OCO5)noc3-c3ccsc3)ccc2[nH]1,i,-0.9%,i,-3.4%
COc1ccc(NN=Nc2ccc([N+](=O)[O-])cc2)cc1,i,17.8µM*,?,-8.9%
CCOC(=O)C1=C(C)Nc2nc(=S)[nH]n2C1c1ccc(Cl)cc1 (configuration not stated),i,22.4µM*,i,?
CC(=O)c1cnc(Oc2cc(Cl)ccc2Cl)nc1C,i,?,?,9.4%
O=C1c2nc3ccccn3c2C(=O)N1Cc1ccccc1,i,-0.4%,i,9.6%
CN(C)S(=O)(=O)c1cccc(NC(=O)CSc2nc3ccccc3n2-c2ccccc2)c1,·,0.0%,i,-1.5%
O=C(C1CCN(S(=O)(=O)c2ccccc2F)CC1)N1CCc2ccccc21,i,12.6µM*,i,14.9%
CCCNC(=O)c1nnsc1S(=O)(=O)c1ccc(Cl)cc1,i,1.58µM*,i,-67.6%
COc1ccc(OC)c(NC(=O)c2nc(S(=O)(=O)Cc3ccc(F)cc3)ncc2Cl)c1,i,3.16µM*,i,·
CC(C)Oc1ccc(CCNC(=O)C2CCC(=O)N(C3CCCCCC3)C2)cc1 (configuration not stated),i,7.3%,i,2.7%
COc1cccc(C(NC(C)=O)c2nc(-c3ccc(C)c(C)c3)cs2)c1 (configuration not stated),i,0.0%,i,17.8µM*
COc1ccccc1CNC(=O)COc1ccc(Br)c(C)c1,i,17.8µM*,i,15.1%
O=C(c1ccccc1)c1ccc2cc(O)ccc2c1,i,11.2µM*,i,-30.5%
O=C(N/C(=C/c1ccccc1)C(=O)N1CCCCC1)c1ccc(Br)o1,·,-1.9%,i,5.4%
O=S(=O)(Nc1ccc(C(O)(C(F)(F)F)C(F)(F)F)cc1)c1cccc2ccccc12,i,35.5µM*,i,-16.0%
CCN1C(=O)CSC1=Nc1ccc(Cl)c(Cl)c1,i,12.6µM*,i,-17.0%
COc1ccc(NC(=O)c2cnc[nH]2)cc1,i,-2.1%,i,·
COc1ccc([C@H]2CC(=O)C=C(c3ccc(O)cc3)C2)cc1OC,i,13.5%,i,1.1%
CCOC(=O)c1c(C)nc2c(c1-c1cc(OC)ccc1OC)C(=O)c1ccccc1-2,i,10.1%,i,·
Cc1ccc(C(=O)NNC(=O)C2CC2)cc1Br,i,7.6%,i,-0.8%
COC(=O)c1cn(CC(=O)NCc2ccco2)c2ccccc12,i,-10.7%,i,-13.4%
